Results filed as inconclusive are left out. Calls of active or inactive are those of the source. Unless noted, how the calls were made is not given here.
Tests used:
[1] = SU-DIPG-VI glioma cell viability, MIPE4.0 library, CellTiter-Glo luminescence, qHTS (AID 1347066; cut-off not given, nearly all actives have AC50 up to about 30 µM;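 further: cells exposed to compound for 48 hours before readout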); conditions: CellTiter-Glo ATP luminescence
[2] = hESC survival regulators, cell-based (AID 493140); conditions: human embryonic stem cell survival screen; stronger effect = higher value;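 further: cells exposed to compounds for four days before counting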
[3] = growth inhibition of DIPG glioma cells, dose response, cell-based, SU-DIPG-XVII, MIPE5.0, CellTiter-Glo, qHTS (AID 1347060; cut-off not given, nearly all actives have AC50 up to about 26 µM;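 on AC50: cells exposed to compound for 48 hours before viability readout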); conditions: SU-DIPG-XVII viability, CellTiter-Glo ATP luminescence
[4] = growth inhibition of DIPG glioma cells, dose response, cell-based, SU-DIPG-XIII, MIPE5.0, CellTiter-Glo, qHTS (AID 1347064; cut-off not given, nearly all actives have AC50 up to about 23 µM); conditions: SU-DIPG-XIII viability, CellTiter-Glo ATP luminescence
[5] = viability loss in pontine glioma line – cell-based, SU-DIPG-XXV, MIPE5.0, CellTiter-Glo, qHTS, dose response (AID 1347065; cut-off not given, nearly all actives have AC50 up to about 26 µM;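 further: cells exposed to compound for 48 hours before ATP readout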); conditions: CellTiter-Glo ATP luminescence
[6] = SU-DIPG-XXV glioma cell viability, MIPE5.0 library, qHTS (AID 1347068; cut-off not given, nearly all actives have IC50 up to about 30 µM)
[7] = growth inhibition of DIPG glioma cells, dose response, cell-based, SU-DIPG-IV, MIPE4.0, CellTiter-Glo, qHTS (AID 1347063; cut-off not given, nearly all actives have AC50 up to about 30 µM;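 further: compound exposure lasted 48 hours before the viability readout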); conditions: SU-DIPG-IV viability, CellTiter-Glo ATP luminescence
[8] = circadian clock period modulators, cell-based, LOPAC library, luminescence reporter (AID 2774); conditions: circadian reporter cells, at 7 µM, actives lie on both sides;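 further: values are relative to mean of DMSO wells on each plate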
[9] = test system: Hepatitis C virus NS3 helicase; assay: HCV NS3 helicase inhibitors, primary screen, biochemical, fluorescence polarization, LOPAC1280 library (AID 687035; in the data active means inhibition above about 37%); conditions: Purified HCV NS3 helicase, Cy5-dT15 ssDNA binding fluorescence polarization; stronger effect = higher value; concentration not given here
[10] = Cy5 fluorescence quenching or enhancement artefacts, artefact control for HCV NS3 helicase inhibitor project, biochemical, LOPAC1280 (AID 687037); conditions: Cy5-DNA-NS3h complex fluorescence interference counterscreen
[11] = phospholipid biosynthesis inhibitors in animal cells, primary screen, cell-based, LOPAC library, screen 4 (AID 1347384); conditions: phospholipid biosynthesis inhibition screen, at 10 µM
[12] = LFS_MB_P medulloblastoma growth inhibition, cell-based, chromothripsis tumors, cisplatin or BGB combos (AID 1671449; in the data active means inhibition above about 80%;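 further: cells exposed for 96 hours; 0% = vehicle DMSO and 100% = killing by high DMSO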); conditions: LFS_MB_P medulloblastoma cells
[13] = HDN33 neuroblastoma growth inhibition, cell-based, chromothripsis tumors, cisplatin or BGB combos (AID 1671450; in the data active means inhibition above about 80%;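 further: cells exposed to compound for four days; 0% = vehicle DMSO and 100% = cell killing by high DMSO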); conditions: HDN33 neuroblastoma cells, stronger effect = higher value
[14] = LFS_MB_1R medulloblastoma cell growth inhibition, synergistic combos for chromothripsis tumors, cisplatin or BGB combos (AID 1671452; in the data active means inhibition above about 80%;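 further: cells exposed for 96 hours before readout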); conditions: LFS_MB_1R medulloblastoma cells, stronger effect = higher value
[15] = HTB85 osteosarcoma cell growth inhibition, synergistic combos for chromothripsis tumors, BGB or cisplatin IC20 combos (AID 1671453; in the data active means inhibition above about 80%;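 further: cells exposed for 96 hours before readout; 0% = vehicle DMSO and 100% = high DMSO killing control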); conditions: HTB85 osteosarcoma cells, drug combinations, stronger effect = higher value
[16] = MDA-MB-436 breast carcinoma cell growth inhibition, synergistic combos for chromothripsis tumors, BGB or cisplatin combos (AID 1671458); conditions: MDA-MB-436 breast carcinoma growth inhibition, drug combinations, stronger effect = higher value;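 further: cells exposed for 96 hours; 0% = vehicle DMSO and 100% = killing by high DMSO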
[17] = growth inhibition of BT084 medulloblastoma cells, cell-based, ICGC_MB145, cisplatin and BGB IC40 combos (AID 1671461; in the data active means inhibition above about 80%;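 further: cells exposed to drugs for 96 hours; 0% = vehicle DMSO and 100% = high DMSO full killing control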); conditions: drug combinations, stronger effect = higher value
[18] = growth inhibition of RCMB18 medulloblastoma cells, cell-based, cisplatin and BGB IC40 combos (AID 1671462; in the data active means inhibition above about 80%;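 further: cells exposed to compound for four days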); conditions: stronger effect = higher value
[19] = growth inhibition of CRL1545 osteosarcoma cells, cell-based, cisplatin and BGB IC20 combos (AID 1671464; in the data active means inhibition above about 80%;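 further: cells exposed to compound for 96 hours before readout; 0% = vehicle DMSO and 100% = high DMSO killing control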); conditions: stronger effect = higher value
[20] = JHH-DIPG-1 glioma cell viability, MIPE5.0 library, CellTiter-Glo luminescence, qHTS (AID 1347067; cut-off not given, nearly all actives have AC50 up to about 26 µM;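 further: cells exposed to compound for 48 hours before readout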); conditions: JHH-DIPG-1 glioma viability, CellTiter-Glo ATP luminescence
[21] = at 0.5 µM, stronger effect = higher value
[22] = measured here: combination with BGB IC20, at 0.005 µM
[23] = measured here: combination with BGB IC40, at 0.005 µM
[24] = measured here: combination with BGB IC40, at 0.05 µM
[25] = measured here: combination with cisplatin, at 0.5 µM, stronger effect = higher value
[26] = measured here: combination with cisplatin, at 5 µM, stronger effect = higher value
[27] = measured here: with BGB IC20 combination, at 0.5 µM
[28] = measured here: with cisplatin IC20 combination, at 0.5 µM
[29] = measured here: combination with cisplatin, at 0.5 µM
[30] = measured here: combination with cisplatin, at 5 µM
[31] = measured here: with BGB IC20, at 0.5 µM
[32] = measured here: with BGB IC20, at 5 µM
[33] = measured here: with cisplatin IC20, at 0.5 µM
[34] = measured here: with cisplatin IC20, at 5 µM
[35] = measured here: BGB combination, at 0.5 µM
[36] = measured here: BGB combination, at 5 µM
[37] = measured here: cisplatin combination, at 0.5 µM
[38] = measured here: cisplatin combination, at 5 µM
[39] = cisplatin combination, at 0.5 µM
[40] = measured here: BGB IC40 combination 0.05 uM, at 0.05 µM
[41] = measured here: BGB IC40 combination, at 0.05 µM

COc1cc(O)c2c(c1)C(=O)c1cc(C)cc(O)c1C2=O
outcome [1]: inactive

CCC(c1ccc(O)cc1)C(CC)c1ccc(O)cc1 (centres undefined)
survival [2]: 2.75 (inactive)
outcome [3]: inactive
outcome [4]: inactive
outcome [5]: inactive
outcome [6]: inactive

COc1ccc(-c2coc3cc(O)cc(O)c3c2=O)cc1
AC50 [3]: 26.3 µM (active)
outcome [5]: inactive
outcome [1]: inactive

COc1cc(/C=C/C(=O)O)ccc1O
outcome [7]: inactive
outcome [1]: inactive

O=C(O)/C=C/c1ccc(O)c(O)c1
period change [8]: 0.055 h (inactive)
inhibition [9]: 0% (inactive)
fluorescence ratio (interference) [10]: 1 (inactive)
AC50 [7]: 20.9 µM (active)
outcome [11]: inactive

CCn1nc(C(=O)O)c(=O)c2cc3c(cc21)OCO3
period change [8]: 0.04 h (inactive)
survival [2]: 2.42 (inactive)
inhibition [9]: -4% (inactive)
fluorescence ratio (interference) [10]: 1 (inactive)
outcome [11]: inactive
inhibition [12, 21]: -4.36% (inactive)
inhibition [12, 22]: -22%
inhibition [12, 23]: -16.5%
inhibition [12, 24]: -12.9%
inhibition [12, 25]: -13.6%
inhibition [12, 26]: -41.5%
inhibition ([13]; BGB combo, at 5 µM): -23.8%
inhibition ([13]; at 0.5 µM): -7.41% (inactive)
inhibition ([13]; cisplatin combo, at 5 µM): -10.5%
inhibition [13, 27]: -15.2%
inhibition [13, 28]: -1.32%
inhibition ([13]; single agent, at 5 µM): -41.5%
inhibition ([14]; at 0.5 µM): -36.2% (inactive)
inhibition [14, 24]: -30.8%
inhibition [14, 29]: -40.5%
inhibition [14, 30]: 15.7%
inhibition ([15]; at 0.5 µM): -28.8% (inactive)
inhibition [15, 31]: -63%
inhibition [15, 32]: 5.32%
inhibition [15, 33]: -29.8%
inhibition [15, 34]: -12.6%
inhibition ([15]; single agent, at 5 µM): -6.73%
inhibition ([16]; at 0.5 µM): -10.8% (inactive)
inhibition [16, 35]: -3.35%
inhibition [16, 36]: -16.6%
inhibition [16, 37]: -23.3%
inhibition [16, 38]: -13.2%
inhibition ([17]; at 0.5 µM): -21.7% (inactive)
inhibition [17, 39]: -15.5%
inhibition ([17]; cisplatin combination, at 5 µM): -34.6%
inhibition [17, 40]: -12.7%
inhibition ([17]; single agent, at 5 µM): -10.2%
inhibition ([18]; at 0.5 µM): -22.9% (inactive)
inhibition ([18]; cisplatin combo, at 5 µM): -5.51%
inhibition [18, 41]: -14.3%
inhibition [18, 29]: -7.95%
inhibition ([18]; single agent, at 5 µM): -10.2%
inhibition ([19]; at 0.5 µM): -33.4% (inactive)
inhibition [19, 27]: -23%
inhibition [19, 28]: -38.6%
inhibition ([19]; single agent, at 0.05 µM): 5.27%
inhibition ([19]; single agent, at 5 µM): 10.4%

C1CCc2nnnn2CC1
period change [8]: -0.075 h (inactive)
survival [2]: 27.4 (inactive)
inhibition [9]: -2% (inactive)
fluorescence ratio (interference) [10]: 1 (inactive)
outcome [11]: inactive

O=C(CCc1ccc(O)cc1)c1c(O)cc(O)cc1O
period change [8]: 0.135 h (inactive)
inhibition [9]: -4% (inactive)
fluorescence ratio (interference) [10]: 1 (inactive)
outcome [3]: inactive
outcome [4]: inactive
outcome [5]: inactive
outcome [20]: inactive
outcome [6]: inactive
outcome [11]: inactive

O=c1c(O)c(-c2ccc(O)c(O)c2)oc2cc(O)ccc12
AC50 [7]: 18.7 µM (active)
AC50 [1]: 29.6 µM (active)
inhibition [12, 21]: -6.56% (inactive)
inhibition [12, 22]: -16.9%
inhibition [12, 23]: 5.59%
inhibition [12, 24]: 5.54%
inhibition [12, 25]: -17.1%
inhibition [12, 26]: 11%
inhibition ([13]; BGB combo, at 5 µM): -4.9%
inhibition ([13]; at 0.5 µM): 4.36% (inactive)
inhibition ([13]; cisplatin combo, at 5 µM): 3.02%
inhibition [13, 27]: -4.05%
inhibition [13, 28]: 5.86%
inhibition ([13]; single agent, at 5 µM): -1.94%
inhibition ([14]; at 0.5 µM): -4.27% (inactive)
inhibition [14, 24]: -15.9%
inhibition [14, 29]: -18.5%
inhibition [14, 30]: -12.6%
inhibition ([15]; at 0.5 µM): 3.31% (inactive)
inhibition [15, 31]: -8.35%
inhibition [15, 32]: 3.71%
inhibition [15, 33]: 14.6%
inhibition [15, 34]: 6.28%
inhibition ([15]; single agent, at 5 µM): 8.35%
inhibition ([16]; at 0.5 µM): -7.38% (inactive)
inhibition [16, 35]: 5.2%
inhibition [16, 36]: -2.65%
inhibition [16, 37]: -24.9%
inhibition [16, 38]: 5.5%
inhibition ([17]; at 0.5 µM): -4.39% (inactive)
inhibition [17, 39]: -0.071%
inhibition ([17]; cisplatin combination, at 5 µM): -26.8%
inhibition [17, 40]: 5.57%
inhibition ([17]; single agent, at 5 µM): -4.55%
inhibition ([18]; at 0.5 µM): -4.12% (inactive)
inhibition ([18]; cisplatin combo, at 5 µM): 18.3%
inhibition [18, 41]: 21.3%
inhibition [18, 29]: -7.15%
inhibition ([18]; single agent, at 5 µM): -9.89%
inhibition ([19]; at 0.5 µM): -3.43% (inactive)
inhibition [19, 27]: -7.45%
inhibition [19, 28]: -1.43%
inhibition ([19]; single agent, at 0.05 µM): 31.3%
inhibition ([19]; single agent, at 5 µM): 6.36%

COc1ccc(-c2coc3cc(O)ccc3c2=O)cc1
outcome [7]: inactive
outcome [1]: inactive

NC(N)=NC(N)=Nc1ccccc1
period change [8]: 0.065 h (inactive)
inhibition [9]: -3% (inactive)
fluorescence ratio (interference) [10]: 1 (inactive)
outcome [11]: inactive

O=C(/C=C/c1ccc(O)c(O)c1)OCCc1ccccc1
period change [8]: 0.335 h (inactive)
inhibition [9]: -2% (inactive)
fluorescence ratio (interference) [10]: 1 (inactive)
outcome [11]: inactive

c1coc(CNc2ncnc3nc[nH]c23)c1
survival [2]: 3.5 (inactive)
outcome [3]: inactive
outcome [7]: inactive
outcome [4]: inactive
outcome [5]: inactive
outcome [1]: inactive
outcome [20]: inactive
outcome [6]: inactive

O=c1c(O)c(-c2ccc(O)cc2O)oc2cc(O)cc(O)c12
period change [8]: 0.015 h (inactive)
inhibition [9]: -4% (inactive)
fluorescence ratio (interference) [10]: 1 (inactive)
outcome [3]: inactive
outcome [7]: inactive
outcome [4]: inactive
outcome [1]: inactive
outcome [20]: inactive
outcome [6]: inactive
outcome [11]: inactive

Nc1ccc(S(=O)(=O)Nc2ncccn2)cc1
survival [2]: 31.2 (inactive)
outcome [7]: inactive
outcome [1]: inactive

CC[C@H]1OC(=O)[C@H](C)[C@@H](O[C@H]2C[C@@](C)(OC)[C@@H](O)[C@H](C)O2)[C@H](C)[C@@H](O[C@@H]2O[C@H](C)C[C@H](N(C)C)[C@H]2O)[C@](C)(O)C[C@@H](C)/C(=N\OCOCCOC)[C@H](C)[C@@H](O)[C@]1(C)O
outcome [7]: inactive
outcome [1]: inactive

From PubChem BioAssay
